According to PubChem BioAssay (NCI):
This is part of a sample that, as a whole, favours compounds with a hit. Of some 79,000 tested, about 15% had one in any assay. Values without a mark were called inactive. Activity calls are given as the source filed them. No stated cut-off is given here; in the data, active means growth inhibition above about 70%; inactive means the rest. Where a SMILES comes first, the peptide text is derived from it. [ ]: non-standard residue; d: D form. The star is where a group is joined. ξ: configuration not given here. ξF = NC(Cc1ccccc1)C(=O)O; Cbz = O=C(OCc1ccccc1)*

Experiments:
[1] = NCI Yeast Anticancer Drug Screen. Data for the rad50 strain (AID 155);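 further: 0% = growth of vehicle-only cultures of the same strain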; settings: S. cerevisiae rad50 strain growth inhibition; at 50.0 µM; hits give high values
Summary of the method: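 Cells are treated with compound, grown, and their growth is then scored against vehicle-only cultures of the same repair-deficient yeast strain.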

[2] = NCI Yeast Anticancer Drug Screen. Data for the mec2-1 strain (AID 157); settings: S. cerevisiae mec2-1 strain, at 50.0 µM, hits give high values
Summary of the method: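 Cells of the genetically defined mec2-1 yeast strain are incubated with test compound. Inhibition of growth is calculated against vehicle-treated controls.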

[3] = NCI Yeast Anticancer Drug Screen. Data for the sgs1 mgt1 strain (AID 161);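 further: 0% = growth of cultures given vehicle only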; settings: S. cerevisiae sgs1 mgt1 strain, at 50.0 µM, hits give high values
Summary of the method: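 Mutant yeast exposed to compound; growth scored against vehicle-only wells.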

[4] = NCI Yeast Anticancer Drug Screen. Data for the cln2 rad14 strain (AID 165);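 further: 0% = growth equal to vehicle treated cultures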; settings: S. cerevisiae cln2 rad14 strain, at 50.0 µM, hits give high values
Summary of the method: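 The screen exposed genetically defined yeast (cln2 rad14) to test compounds and scored growth inhibition relative to vehicle-treated controls.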

[5] = NCI Yeast Anticancer Drug Screen. Data for the bub3 strain (AID 167); settings: S. cerevisiae bub3 mutant strain, at 50.0 µM, hits give high values
Summary of the method: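 Part of a panel of yeast mutants defective in DNA damage repair or cell cycle regulation. Each strain is grown with compound, and inhibition is calculated relative to solvent-treated cultures.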

[6] = NCI Yeast Anticancer Drug Screen. Data for the mlh1 rad18 strain (AID 175); settings: S. cerevisiae mlh1 rad18 strain growth inhibition; at 50.0 µM; hits give high values
Summary of the method: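 Compound-treated yeast growth, normalised to vehicle controls. Strain bears defined DNA repair mutations.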

Compound	growth inhibition [1]	growth inhibition [2]	growth inhibition [3]	growth inhibition [4]	growth inhibition [5]	growth inhibition [6]
O=C1c2cccc(O)c2C(=O)c2c(OC3OC(CO)C(OC4OC(CO)C(O)C(O)C4O)C(O)C3O)cccc21 (configuration not stated)	94.2% (active)	36.2%	32.5%	-5.55%	4.15%	31.4%
CCOP(=O)(OCC)C([O][Sb]([O]CC(C)Cl)[O]CC(C)Cl)c1ccc(OC)cc1 (configuration not stated)	-41.9%	-4.85%	-10.9%	-2.45%	2.05%	-18.6%
O=c1ccc(=O)c2c(=O)c3cc4[nH]c5ccccc5[nH]c4cc3c(=O)c12	2.25%	-7.05%	0.55%	1.85%	-5.6%	5.2%
Cc1[nH]nc(C(=O)O)c1[N+](=O)[O-]	35.6%	11.3%	20.2%	-25.7%	-3.2%	8.2%
CC(=O)Oc1ccccc1/C=C1\N=C(c2ccccc2)OC1=O	-5.25%	2.25%	1.85%	-30.2%	-5.25%	-6.4%
CC(C)(C)CNCCCBr	-19.9%	-4.8%	-9.05%	-13.3%	30.8%	8.15%
Nc1cccc2c([N+](=O)[O-])cccc12	62.7%	34.4%	62.8%	31.2%	17%	60.2%
CCN(CCOC(=O)Nc1ccc(Cl)cc1)C(=O)Nc1ccc(Cl)cc1	-1.75%	-36.8%	16.4%	2.8%	-8.55%	-18.2%
CN(C)/N=C\c1ccc([N+](C)(C)C)cc1	-20.4%	-25.1%	7.05%	-19.9%	32.8%	-44.7%
CC1=CCC(CC=O)C1(C)C (configuration not stated)	9.95%	-1.95%	-6.3%	-43.4%	-6.65%	-3.45%
C[n+]1cn(C2=C([O-])c3ccccc3C(=O)/C2=N\S(=O)(=O)c2ccccc2)c2ccccc21	0.95%	4.8%	2.4%	-0.6%	4.35%	-28.9%
CC(C)=C1C=C(C(C)(C)C)C(=O)C(C(C)(C)C)=C1	29.9%	-5.9%	-1.8%	17.4%	9.15%	28.4%
CN(C)c1ccc(/C=C2\N=C(c3ccc([N+](=O)[O-])cc3)OC2=O)cc1	1.35%	-6.75%	17.1%	6.95%	14.9%	7.55%
O=[N+]([O-])c1ccc(-c2ccccc2)c([N+](=O)[O-])c1	-3.05%	0.35%	-29.8%	-31.9%	1.5%	17.6%
CCOC(=O)CNC(=O)C(Cc1ccccc1)NC(=O)OCc1ccccc1 (configuration not stated) (Cbz-[ξF]-Gly-OEt)	-16.2%	-19.1%	4.55%	-4.75%	-3.6%	-9%
COC(=O)c1cc([N+](=O)[O-])c(Sc2ncnc3nc[nH]c23)c([N+](=O)[O-])c1	53%	25.6%	24.4%	80% (active)	26.9%	34.8%
Cc1cc2c(=O)c3ccccc3oc2c(C(=O)O)c1C	-6.75%	-6.25%	-50.6%	12%	-1.9%	-4.15%
COc1cccc(-c2nc(-c3cnccn3)n(Cc3ccccc3)n2)c1	-49.1%	-60.7%	-59.8%	-22%	-46.5%	-38.8%
Cc1cn(C2CC(N)C(C(=O)NCC(=O)O)O2)c(=O)[nH]c1=O (configuration not stated)	-19.9%	-54.5%	-0.6%	2.65%	-40.1%	-26.1%

Compound	growth inhibition [1]	growth inhibition [2]	growth inhibition [3]	growth inhibition [4]	growth inhibition [5]	growth inhibition [6]
CCC/C(=N/NC(N)=O)C1=CCCCC1	0.45%	-5.45%	-2.6%	-28.4%	-18.9%	3.4%
CN(C)NC1=NS(=O)(=O)c2cc3c(cc2S1)N(N(C)C)C(=O)c1cc2c(cc1N(N(C)C)C3=O)SC(NN(C)C)=NS2(=O)=O	-6.3%	-22.5%	-14.4%	2.35%	16.4%	-2.9%
CC(C)CCCOC(=O)c1ccccc1	3.05%	-6.5%	-1.65%	-3.2%	21.6%	-1%
Cc1c(O)ccc2c1CCCC2	7.05%	5.75%	-4.8%	-34.2%	6.1%	4.65%
NC(=O)c1cccnc1	15.1%	-41.4%	5.1%	-27.2%	-12.9%	9.95%
CCOC(=O)C1Cc2c([nH]c(=O)[nH]c2=O)OC1c1ccc(OC)cc1 (configuration not stated)	26.4%	7.1%	6.3%	19.4%	27.1%	8.5%
O=c1ccc2cc(Cl)ccc2o1	12.6%	-12.9%	-7.8%	-16.4%	18.1%	-20.1%
C1CCC(C2CCCC[N-]2)[N-]C1.C1CCC(C2CCCC[N-]2)[N-]C1.O=C(O)C(=O)O.[Ru+4] (configuration not stated)	31.8%	9.4%	16.2%	11.8%	-3.25%	7.9%
O=C(Cl)c1cccc2c([N+](=O)[O-])cccc12	-4.45%	2.95%	-2.35%	-44%	-1.4%	11.8%
CCCCN(CCCC)CC(O)c1cc(OC)c2cc(Cl)cc(Cl)c2n1 (configuration not stated)	99.5% (active)	99.8% (active)	99.8% (active)	99.3% (active)	99.2% (active)	99.7% (active)
COc1ccc(C(=O)O/N=C2/CCC/C2=C\c2ccccc2)cc1	13.8%	13.2%	33.6%	26.4%	10.9%	8.4%
CC1(C)CC2CC(CC(C)(C)C2=O)C1=O	-8.65%	-11%	-0.7%	5.05%	7.9%	-1.75%
O=C(NN1C(=O)C(Cl)C1c1cccc([N+](=O)[O-])c1)c1ccccc1O (configuration not stated)	-17.4%	-26.1%	-37.5%	1.1%	-27.1%	-25.1%
CC(=O)On1c(-c2ccccc2-c2nc3ccccc3n2OC(C)=O)nc2ccccc21	10%	14.4%	13.4%	8.9%	-5.05%	2.75%
CCCc1cc(=O)oc2c3c(c4c(c12)OC(C)(C)CC4)O[C@H](C)C(C)C3O (some centres not stated)	24.8%	11.6%	11.6%	26.1%	47.6%	35%
NC(=O)N/N=C/C(/C=N/NC(N)=O)[N+](=O)[O-]	-3.8%	-7.4%	-10.3%	-1.75%	-14.6%	6.8%
CCOC(=O)C(CCC#N)(NC(C)=O)C(=O)OCC	1.4%	-2.35%	7.4%	-25.3%	1.7%	-20.9%
CC(C)C(=O)OC1(Cc2cccc[n+]2C)CCCCC1	8.8%	9.6%	22.6%	27.4%	12.9%	1.45%
